Sampled rows, rich in hits. Any-hit rate of the full collection: about 1.4%.
NFkB transloc inh: blocks IL-1B driven NFkB nuclear translocation in HUVEC cells; 0.43% of 94,000 active; HUVEC IL-1B NFkB p65 nuclear translocation imaging; inhibition, % at 2 µM;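 active = inhibition above about 30% together with a positive call from visual inspection of the well image, limit read from the data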;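 note: nuclear over cytoplasmic p65 intensity ratio measured by imaging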
Pyk2 oligo antag: Pyk2 (human) oligomerization antagonism | AID 1347419 | z-score (the deposit names both 25 µM and 10 µM) | Q293 cells, Pyk2 FERM NanoBiT luminescence; hits give low values | Q14289 | 0.83% of 99,000 active;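 active = Z-score of -3 or lower, scaled per plate to the spread of control and sample wells; inactive = z-score above -3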;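 note: negative z-score means lost luminescence so less FERM oligomerization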
Target sequence (Q14289 whole entry, looked up): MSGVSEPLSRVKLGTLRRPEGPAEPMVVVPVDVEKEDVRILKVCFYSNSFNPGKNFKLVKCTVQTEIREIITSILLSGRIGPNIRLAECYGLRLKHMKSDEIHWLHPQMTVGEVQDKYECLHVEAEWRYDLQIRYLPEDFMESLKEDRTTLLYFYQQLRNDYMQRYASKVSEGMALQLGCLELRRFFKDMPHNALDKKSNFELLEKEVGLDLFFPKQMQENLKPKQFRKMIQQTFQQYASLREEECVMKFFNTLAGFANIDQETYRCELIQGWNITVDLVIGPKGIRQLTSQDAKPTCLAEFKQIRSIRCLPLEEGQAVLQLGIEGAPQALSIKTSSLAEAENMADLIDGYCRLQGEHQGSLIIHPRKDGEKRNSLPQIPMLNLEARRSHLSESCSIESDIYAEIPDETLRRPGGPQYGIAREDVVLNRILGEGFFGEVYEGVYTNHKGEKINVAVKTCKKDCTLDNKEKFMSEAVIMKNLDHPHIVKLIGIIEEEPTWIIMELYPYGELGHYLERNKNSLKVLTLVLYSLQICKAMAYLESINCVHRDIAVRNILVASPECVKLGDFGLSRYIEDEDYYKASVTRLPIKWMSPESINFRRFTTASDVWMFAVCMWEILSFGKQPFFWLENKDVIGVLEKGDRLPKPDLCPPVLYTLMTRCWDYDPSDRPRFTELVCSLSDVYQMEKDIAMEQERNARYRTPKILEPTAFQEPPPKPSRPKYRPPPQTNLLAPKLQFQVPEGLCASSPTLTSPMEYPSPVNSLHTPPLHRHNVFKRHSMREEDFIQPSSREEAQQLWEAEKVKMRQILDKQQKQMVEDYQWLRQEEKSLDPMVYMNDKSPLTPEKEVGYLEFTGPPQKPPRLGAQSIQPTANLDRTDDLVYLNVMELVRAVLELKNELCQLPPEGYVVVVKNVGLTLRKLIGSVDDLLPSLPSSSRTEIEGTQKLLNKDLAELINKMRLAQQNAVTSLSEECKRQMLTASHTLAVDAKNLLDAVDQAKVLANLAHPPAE
Phagocyt inh: inhibitors of macrophage phagocytosis | 0.07% of 110,000 active | AID 1029 | inhibition, % at 5 µM | J774A.1 macrophage IgG-bead phagocytosis, imaging;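 active = inhibition above the mean of the plate negative controls plus 5 SD, cut at about 13% in these data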;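 note: phagocytic index as fraction of beads internalized from green versus red external bead signal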
IL1B NFkB pot: enhances IL-1B driven NFkB nuclear translocation | HUVEC IL-1B NFkB p65 nuclear translocation imaging | activation, % at 2 µM | 0.3% of 94,000 active;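 active = activation above 40%, about the mean plus 3 SD, also judged a hit on visual image review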;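 note: percent activation is computed from the nuclear over cytoplasmic p65 intensity ratio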
HUVEC tox IL1B: HUVEC cytotoxicity counter-screen, IL-1B stimulated. HUVEC cell count loss, Hoechst imaging. AID 845. cell count reduction, % at 2 µM. 0.41% of 94,000 active;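 active = cell count reduction more than 3 SD above the screen-wide mean, cut at about 70% in these data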
Large screens that a line does not name were inactive; [ ] = remark or other dose.

CCN(CC)c1ccc(C(=O)OCc2cc(=O)oc3cc(O)ccc23)cc1	Pyk2 oligo antag -3.11 (no result: Phagocyt inh)
CC(=O)N(Cc1ccc(F)cc1)C1=C(NCCc2ccccc2)C(=O)c2ccccc2C1=O	Pyk2 oligo antag -3.18 (no result: NFkB transloc inh, IL1B NFkB pot, HUVEC tox IL1B)
O/N=C1/CCCSc2ccccc21	IL1B NFkB pot 48
COc1ccc(N(Cc2cc3cc(OC)ccc3[nH]c2=O)C(=O)c2cccnc2)cc1	none
C=CCc1cc(Cl)ccc1OCCCNC(C)C	none (no result: NFkB transloc inh, Pyk2 oligo antag, IL1B NFkB pot, HUVEC tox IL1B)
COc1ccc(S(=O)(=O)N2CCCC(C(=O)O)C2)cc1 (stereo not drawn)	NFkB transloc inh 34.3 (no result: Phagocyt inh)
COc1ccc(N2C(=O)C3CCCN3C2c2ccccc2F)cc1 (stereo not drawn)	IL1B NFkB pot 51.0 (no result: Pyk2 oligo antag)
O=C(Cc1ccccc1)N/N=C/c1cccs1	none
O=C(CCc1nc2ccccc2s1)OCc1ccccc1	none (no result: NFkB transloc inh, Pyk2 oligo antag, IL1B NFkB pot, HUVEC tox IL1B)
CCN(c1ccc2c(c1)OCO2)S(=O)(=O)c1cc(Br)cc2c1N(C(C)=O)CC2	none (no result: Phagocyt inh)
Cc1cc(C)c(C#N)c(SCC2COc3ccccc3O2)n1 (stereo not drawn)	Pyk2 oligo antag -3.3
CCN(CC)C(=O)CSc1nnc(-c2ccccc2)o1	none
CCOC(=O)c1c(NC(=O)COC)sc(C)c1C	IL1B NFkB pot 49.3 (no result: Phagocyt inh)
CCOc1ccc2nc(NC(=O)c3ccc(S(=O)(=O)N4CCOCC4)cc3)sc2c1	none (no result: Phagocyt inh)
Clc1ccc(OCc2nc(-c3ccccn3)no2)c(Br)c1	NFkB transloc inh 36 (no result: Pyk2 oligo antag)
CC(=O)Nc1ccccc1-c1nc2ccc(C(=O)N3CCN(c4cccc(C)c4)C(C)C3)cc2[nH]c1=O (stereo not drawn)	none (no result: Pyk2 oligo antag)
COc1cc2c(cc1OC)C(c1cc3cc(OC)c(OC)cc3[nH]c1=O)N(C(=O)C1CC1)CC2 (stereo not drawn)	IL1B NFkB pot 45
CC(=O)Nc1ccc(S(=O)(=O)Nc2cccc(-c3nc4ccccc4o3)c2)cc1	none
Clc1ccccc1OCc1nc(-c2ccccn2)no1	none
CC(=O)c1sc(NC(=O)C(C)C)nc1C	NFkB transloc inh 97.8
Cc1nc(NC(=O)c2ccc(F)cc2)sc1C(=O)Nc1ccc2c(c1)CCC2	none (no result: Phagocyt inh)
CC(=O)c1sc(NC(=O)c2ccc(F)c(F)c2)nc1C	NFkB transloc inh 32.0
Cc1c(Cl)c(-c2n[nH]c(=S)n2-c2ccc(F)cc2)nn1C	NFkB transloc inh 36
CCNC(=S)N1CCN(CCN=CC2=C(O)CC(c3ccco3)CC2=O)CC1 (stereo not drawn)	none
Cc1cccc(N(C(=O)Nc2ccccc2)C2=NCC(C)S2)c1 (stereo not drawn)	none (no result: NFkB transloc inh, Pyk2 oligo antag, IL1B NFkB pot, HUVEC tox IL1B)
COc1ccc2[nH]c(=O)c(CN(C(=O)c3cccnc3)c3ccccc3)cc2c1	IL1B NFkB pot 66.9
CCOc1cc(C)c(C(C)C)cc1S(=O)(=O)NCc1ccccn1	NFkB transloc inh 100.3, HUVEC tox IL1B 84.6
COC(=O)c1cc(=O)n(Cc2cccs2)c(=NCc2cccs2)s1	none
COCCn1nnnc1C(c1ccc(OC)cc1)N1CCN(c2ccccc2F)CC1 (stereo not drawn)	Pyk2 oligo antag -3.46 (no result: Phagocyt inh)
C=CCc1cc(C=O)cc(OC)c1OCc1ccc(Cl)cc1	HUVEC tox IL1B 93.3
O=C(Nc1nc2nc(-c3ccccc3)cc(-c3ccccc3)n2n1)c1ccco1	Pyk2 oligo antag -3.5
COc1ccc(NC(=O)C2CCCCN2N)cc1OC (stereo not drawn)	IL1B NFkB pot 40.6 (no result: Phagocyt inh)
CCOC(=O)c1ccc(Nc2nc(C(=O)OCC)nc3ccccc23)cc1	HUVEC tox IL1B 84 (no result: Phagocyt inh)
CC(C)[C@H](NC(=O)NCCc1ccc(F)cc1)C(=O)O	none
CCOC(=O)c1cnc(SCC(=O)Nc2ccc(N3CCOCC3)cc2)nc1N	none (no result: Pyk2 oligo antag)
Cc1ccccc1Cn1nc(C)c(NC(=O)c2cc3n(n2)C(C(F)F)CC(C(F)F)N3)c1C (stereo not drawn)	NFkB transloc inh 96.4, HUVEC tox IL1B 77.8
CCOC(=O)c1ccc(N2C(=O)c3n[nH]c(C)c3C2c2ccc(OC)cc2OC)cc1 (stereo not drawn)	Pyk2 oligo antag -3.2 (no result: Phagocyt inh)
COc1ccccc1OCC(=O)NCCNC(=O)COc1ccccc1OC	none
CN1/C(=C\C(=O)c2cncc(Br)c2)C(C)(C)c2ccccc21	none (no result: NFkB transloc inh, Pyk2 oligo antag, IL1B NFkB pot, HUVEC tox IL1B)
CCCc1oc(C(=O)O)cc1CN1CCOCC1	NFkB transloc inh 32.1
COc1ccc2nc(-n3c(O)c(C4=c5ccccc5=NC4=O)[nH]c3=S)sc2c1	Pyk2 oligo antag -3.17 (no result: NFkB transloc inh, IL1B NFkB pot, HUVEC tox IL1B)
c1ccc(-c2nc(NCc3cccnc3)c3ccccc3n2)cc1	Pyk2 oligo antag -3.67
S=c1[nH]nc(-c2cc(-c3ccco3)[nH]n2)n1-c1ccccc1	NFkB transloc inh 35 (no result: Phagocyt inh)
CCc1ncc(C(O)c2cccc(OC)c2OC)n1C (stereo not drawn)	NFkB transloc inh 99, HUVEC tox IL1B 90
Cc1ccc(-c2nc(NCc3cccnc3)c3ccccc3n2)cc1	none (no result: NFkB transloc inh, Pyk2 oligo antag, IL1B NFkB pot, HUVEC tox IL1B)
CCOc1ccc2nc(NC(=O)c3ccc(OC)c(S(=O)(=O)N4CCOCC4)c3)sc2c1	Pyk2 oligo antag -3.7
Cc1ccccc1Cn1nc(C)c(NC(=O)c2nc3n(n2)C(C(F)F)CC(C)N3)c1C (stereo not drawn)	none
Cc1nc2ccc(NC(=O)N3CCOCC3)cc2s1	NFkB transloc inh 51 (no result: Phagocyt inh)
O=C(COC(=O)CCCSc1nc2ccccc2[nH]1)Nc1cccc(F)c1	none (no result: NFkB transloc inh, Pyk2 oligo antag, IL1B NFkB pot, HUVEC tox IL1B)
O=S(=O)(c1cccs1)N1CCC(Cc2ccccc2)CC1	none
CCN1C(=O)/C(=C/c2cnn(C)c2C)SC1=S	none (no result: Pyk2 oligo antag, Phagocyt inh)
COc1cccc(C(O)c2cnc(C(C)C)n2C)c1OC (stereo not drawn)	none (no result: NFkB transloc inh, IL1B NFkB pot, HUVEC tox IL1B)
NC(=O)N1CCN(C(=O)c2ccco2)CC1	NFkB transloc inh 31, HUVEC tox IL1B 84
CCOC(=O)CSc1nc(C)cc(C)c1C#N	NFkB transloc inh 50
COc1ccc(C(c2nnnn2Cc2cccs2)N2CCN(c3ccccc3F)CC2)cc1OC (stereo not drawn)	Pyk2 oligo antag -3.65 (no result: NFkB transloc inh, IL1B NFkB pot, HUVEC tox IL1B)
O=C1C2CCCN2C(c2ccccc2F)N1c1ccc(Cl)cc1 (stereo not drawn)	none (no result: Phagocyt inh)
CCCc1oc(C(=O)O)cc1CN1CCCC1	none
Cc1ccccc1N1C(=O)N(c2cccc(C(F)(F)F)c2)C2CS(=O)(=O)CC21 (stereo not drawn)	IL1B NFkB pot 73.0
Cc1ccc(CNC(=O)c2ccc(CNc3c(N4CCCC4)c(=O)c3=O)cc2)cc1	IL1B NFkB pot 41 (no result: Pyk2 oligo antag)
COCCn1nnnc1C(c1ccccc1OC)N1CCN(c2ccccc2F)CC1 (stereo not drawn)	none
Cc1cc(C)cc(NC(=O)c2ccc(CNc3c(N4CCOCC4)c(=O)c3=O)cc2)c1	none (no result: Pyk2 oligo antag, Phagocyt inh)
CCCCN(CCCC)S(=O)(=O)c1ccc(NC(=O)Cc2cccs2)cc1	Pyk2 oligo antag -3.2
CCOC(=O)c1ccc(N2C(=O)c3n[nH]c(C)c3C2c2ccc(OC)cc2)cc1 (stereo not drawn)	none
COc1ccccc1OCC(=O)NCC1CCCCC1	NFkB transloc inh 95.7, HUVEC tox IL1B 93.5
Cc1cc(C)c(NC(=O)CS(=O)CC(=O)N2CCN(c3ccc(F)cc3)CC2)c(C)c1 (stereo not drawn)	none
